Ba CapD inh – CapD enzyme inhibition. purified CapD enzyme, fluorescence intensity read-out; hits give low values. z-score (test concentration not listed). 140,000 tested, 0.23% active; in the data active = z-score mostly below about -2.9, no sharp cut-off; inactive = mostly above about -1.9
Starred values were filed as active, the others as inactive. The sample as a whole holds a higher share of hits than the screen did.

SMILES | Ba CapD inh
N#Cc1c(-c2ccccc2)[nH]c(=S)[nH]c1=O | -6.1*
COC(=O)CN1C(=O)S/C(=C/c2ccc(-c3ccc(C(=O)O)cc3)o2)C1=O | -1
O=C1/C(=C/NC2CC2)S(=O)(=O)N(Cc2cccc(F)c2)c2ccsc21 | 2.9
O=C(CCc1nc2ccccc2[nH]1)N1CCN(C2CCCCC2)CC1 | 0.66
O=C(COc1cccc(Cl)c1)Oc1ccc2c3c(c(=O)oc2c1)CCC3 | 3.6
O=C(N=Nc1c(O)n(Cc2ccccc2)c2ccccc12)c1ccccc1O | -0.015
c1ccc(N2CCN(c3c4c(nc5nncn35)CCC4)CC2)cc1 | 2.5
O=C1NC(=O)C2C1Sc1[nH]c(=O)sc1C2c1ccco1 (configuration not stated) | -4.1*
Cc1ccc(N=C2NC(=O)/C(=C\c3ccc(-c4ccc(C(=O)O)cc4)o3)S2)cc1 | 4.4
COc1ccc(OC)c(NC(=O)c2cc3ccc(OC)cc3oc2=Nc2ccc(C(=O)O)cc2)c1 | 0.07
CSC1=C(C#N)C(=C(C#N)C#N)NC(C)=N1 | -4.5*
CCC(=O)NC1C(OC(C)=O)OC(COC(C)=O)C(OC(C)=O)C1OC(C)=O (configuration not stated) | -0.075
O=C1CC(c2nc3ccccc3[nH]2)CN1c1ccccc1 (configuration not stated) | -0.45
CC1=C(C(=O)OCc2ccccc2)C2(C(=O)Nc3ccccc32)C(C#N)=C(N)O1 (configuration not stated) | -0.41
O=C(O)CSCc1ccc(Br)cc1 | 0.95
O=C(c1cccs1)c1cccs1 | -0.64
COc1ccc2cc(C(=O)Nc3ccc(OC)c(OC)c3)c(=Nc3ccc(C(=O)O)cc3)oc2c1 | -3.4*
CCN(CC)S(=O)(=O)c1ccc(C(=O)Nc2c3c(nn2-c2ccc(Cl)cc2)CSC3)cc1 | -1
O=C1OC(c2ccccc2)=N/C1=C\C=C\c1ccccc1 | -0.44
COc1cccc(NC(=S)/N=C(\N)Nc2nc(C)c3ccccc3n2)c1 | -5.9*
COc1ccsc1C(=O)O | -0.33
COc1ccc(CCNC(=O)c2c(C)cc(=O)oc2C)cc1OC | 0.43
CCOC(=O)CCc1c(C)nc2ncnn2c1C | -0.22
